Assay results as given in PubChem BioAssay AID1508600 (Functional Genomics Laboratory (NCATS/FGL), 2020).
In all, about 53,000 sequences went through this assay and about 3,700 (7%) were called active. This is one part of a sample in which actives are shown more often than they occur.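 Rule for the calls: active = gene knockdowns whose robust z-score for IL-1 alpha signal is at least 2 or at most -2, so actives lie on both sides; inactive = the rest.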

Assay: Components of the Cytosolic LPS Sensing Pathway: Gene Identification via Genome-wide siRNA Screen;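 note: robust z of the log signal after scaling to non-targeting control siRNA wells of the plate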
Conditions: RAW264.7 macrophages, IL-1a HTRF, actives lie on both sides, screened at 100 nM (by protocol), cells primed 5 h with Pam3CSK4 first
How it was run: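 Read-out: IL-1a HTRF on supernatant, divided by plate negative-control median ×100, log-transformed and converted to robust z-score. Cells were RAW264.7 given 100 nM siRNA, Pam3CSK4-primed 5 hours, then LipidA-transfected 24 hour.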

Row | Sequence | z-score
1 | CCCAAGAAACUUCGCUUCCTT against Ehmt1 | -0.551 (inactive)
2 | GGUUUUGAGCAAAAUUCUATT against Nrd1 | 0.985 (inactive)
3 | GGAAGCAAGGAAAAUCAUGTT against Lpo | -0.289 (inactive)
4 | GCCCUACCCUCAUCAUAAATT against Tmem94 | -1.36 (inactive)
5 | GGACCUUUCAUCAACCCAUTT against Olfr676 | 2.13 (active)
6 | GGCGCAUUAGCAGAGACUGTT against Mrps5 | 4.17 (active)
7 | GCCUGUAGCAGAGAACUUUTT against Tmem59l | 1.1 (inactive)
8 | GGAUUUCAGCGAAGUGUACTT against Mapk11 | -0.395 (inactive)
9 | GGUGAAGACUUCCAGAAGGTT against Reg3a | -0.186 (inactive)
10 | GGAAAAAAGCCUCAUCGGATT against Wdr63 | 0.676 (inactive)
11 | CGAUUCAUUCAGUUUGUAATT against Terb1 | -0.631 (inactive)
12 | GGAUCUAGGAGCUGAUUAUTT against Mecr | -1.18 (inactive)
13 | GGGAAUUUGGGCAUGAUCATT against Olfr44 | -2.02 (active)
14 | GGAACUGAGCCAAGAAGCUTT against Prox2 | -2.16 (active)
15 | GGUUCAUGAUGGAUGACAUTT against Bmerb1 | -1.96 (inactive)
16 | GGACACUUUCCAAUGGUGATT against Npsr1 | 1.25 (inactive)
17 | GGAAAUCUUCAUGAUCAGUTT against Fam24b | -2.24 (active)
18 | GGUGUUUGGGAAAGGUCUGTT against Trpm1 | -1.33 (inactive)
19 | CCUGGACCCAUGAAGUCUUTT against Ahnak | 0.911 (inactive)
20 | GGUCCUUGCAUUUCAUCAATT against A630005I04Rik | 1.6 (inactive)
21 | CCUCCUAAGGAUGAAGAUUTT against Calml4 | 0.654 (inactive)
22 | GGAGAAGAGAAAGAUUCUUTT against Dhx9 | 0.724 (inactive)

Row | Sequence | z-score
23 | GGCUGCUGUUAACAAGCUGTT against Wdr13 | -2.41 (active)
24 | GGUUUCUGGCUUUCCGUAGTT against Erf | -0.0549 (inactive)
25 | GGAAACAUCUUGUUGAAGATT against BC106179 | 0.361 (inactive)
26 | GGCUUCUUAUUGAUGUUGGTT against Asb13 | -0.166 (inactive)
27 | CGAGAAUACCAAACUCGUGTT against Usp17ld | -0.255 (inactive)
28 | GGAUUCUGAACACUUUUUCTT against Pot1a | -2.02 (active)
29 | GGAACGAAUUUUAGAUGCATT against Rbbp8 | 1.14 (inactive)
30 | GGUGGUGAUUCACCUCCAATT against Tnfrsf12a | -2.23 (active)
31 | GGGAUGUGUACCGUUACAUTT against 1700010I14Rik | 0.155 (inactive)
32 | GGAUUUAUUGACCUCUUAATT against Sp8 | 2.41 (active)
33 | GCCAUCAACAGCAUUUACATT against Glt8d2 | -0.455 (inactive)
34 | GGUACAAUGAAAGUCUCACTT against Cnot6 | -0.0743 (inactive)
35 | GGGCAUGCUGCUUAUUGUGTT against Slc5a4b | -0.8 (inactive)
36 | CCUGGCAGACGUGGAACAATT against Ppp1r13l | -0.102 (inactive)
37 | GGAAGAUCCAUUUAAUGUATT against Eps15 | 1.14 (inactive)
38 | GGACCUAUCAACUGAGUUUTT against Hrc | 1.06 (inactive)
39 | GGCAGGUUUUUGACAACUUTT against Fxyd4 | 3.2 (active)
40 | CCAAGACUGUGACAAGUUUTT against Ctsz | -0.557 (inactive)
41 | GGAGUUGAUUGAAAUCAUCTT against Atp5c1 | 0.466 (inactive)
42 | GGAAACUGAAAAACAGAGUTT against Xbp1 | -0.957 (inactive)
43 | GCUUGAUUGUCAGUUGGAATT against Tcp11 | -0.364 (inactive)
44 | GGGUCAAAGAGAAAAAAGUTT against Hoxa13 | -1.2 (inactive)

Row | Sequence | z-score
45 | GGUUUUCUAGUUUGAGUUUTT against Atp1b2 | 1.29 (inactive)
46 | GCAGGAGGAUUAGUAAAUUTT against Ier2 | 0.966 (inactive)
47 | GGUCCAAUUUUAUAACAGUTT against Dmtf1 | 0.359 (inactive)
48 | GGAAAGAAAGACUAGUAAATT against Cpne1 | 0.815 (inactive)
49 | GGCUUACAAUGUGAUUUACTT against Cd7 | 1.92 (inactive)
50 | CCAAAGAGAUAUCCCUCCCTT against Olfr1350 | -0.283 (inactive)
51 | GCUCUGUUACUAUUUGAAUTT against Cts6 | 0.137 (inactive)
52 | CGUGUUCAAAAGAGUUUUCTT against Sos1 | 1.22 (inactive)
53 | GGUUAUUUCUGAAAUGUGCTT against Fbxl4 | -1.3 (inactive)
54 | CCAGCAAAAUCACUUAAUATT against Emb | -0.648 (inactive)
55 | GGAGAUCCUGGAAGACUUCTT against Ocstamp | 2.18 (active)
56 | GGAGUUACGGGAUUCCGUUTT against Kras | 1.7 (inactive)
57 | GACAAAACAAUUUCCUAUGTT against Olfr805 | -0.318 (inactive)
58 | CGCUCAUUUAGACAUAGAGTT against Ass1 | 0.686 (inactive)
59 | GCUGAGAGUGAACCGAUGUTT against Dyrk4 | 1.54 (inactive)
60 | GGUUAAACUACAACAGUUGTT against Tmco5 | 1.04 (inactive)
61 | GGGUUUCAACGGCUGUGACTT against Mef2d | -2.73 (active)
62 | GGAGAUCCGUUCAAGGGUUTT against Olfr557 | 0.73 (inactive)
63 | GCAAGAUUGGAAUGCUCCATT against 3830403N18Rik | 0.309 (inactive)
64 | CCGUAUGUAACCAUCAAAGTT against Ncf1 | 0.281 (inactive)
65 | GGACACAAAUGACAUCAACTT against Sirpa | 2.13 (active)
66 | GCCAUUCAAAAAUCAGCCGTT against Ddi2 | -2.02 (active)

Row | Sequence | z-score
67 | GGUCUCUGUACUUUGACUGTT against Cldn19 | -1.2 (inactive)
68 | CCCAAUACAUGAGCUUCUGTT against Ch25h | -0.209 (inactive)
69 | GGAAGAAUUCUUGAAGAUGTT against Cetn4 | 1.13 (inactive)
70 | CGUGACUCUGCUUUAACUCTT against Col27a1 | -2.27 (active)
71 | CCACUCUAAUGAUGUUUUUTT against Slc46a3 | 0.411 (inactive)
72 | GGAAUCCUCGGCAGAUAAATT against Rpl24 | 2.31 (active)
73 | GGCCUUGUAUAAAACACAUTT against Pah | 0.293 (inactive)
74 | GGAGACAUGGCAUCCAAAUTT against Cnr1 | 3.14 (active)
75 | CCUUGUGCCAAAUACUUCATT against Inava | -0.00772 (inactive)
76 | GGUGUUUAAUUGCUCACUATT against Gramd4 | 1.13 (inactive)
77 | GGACUCUGGACCUUAUGCUTT against Tmem202 | -0.921 (inactive)
78 | GCACAUAGCAUCCACUCCATT against Gm4793 | -2.56 (active)
79 | CCCGGUUCUUAGGUUUGUATT against Prr15l | 1 (inactive)
80 | GCUAGAGUCCAUAAACAAUTT against Olfr1148 | -0.0654 (inactive)
81 | GGGAAGCACAAGGUUUAGUTT against Brca1 | 0.531 (inactive)
82 | CCACUUACAUGUCAGAUUATT against Slc30a6 | 1.09 (inactive)
83 | CCACGCUACAUGCAAUGGCTT against Itpka | 0.0149 (inactive)
84 | CCGAAAAUGGUAAAUAACUTT against Rnf17 | 0.111 (inactive)
85 | GGGUUAUGGUAGAUUAUCUTT against Tor4a | -0.376 (inactive)
86 | CCUAGUACUUCGAAGAAAGTT against Tmem255a | -2.62 (active)
87 | GGAGCUUAAAGUGAGCGGCTT against Lage3 | -0.859 (inactive)
88 | CCCAUCCAUACAAAAAUGATT against Polm | -1.73 (inactive)

Row | Sequence | z-score
89 | GGCUGAAAAAUGCUUGAUUTT against Dhdds | -1.14 (inactive)
90 | GGACCUUGUACCCAUUCCUTT against Prr5 | 1.01 (inactive)
91 | GGAAAGGAGUCUGCCAGCUTT against Tef | -1.29 (inactive)
92 | GGGAUUCUGUCUGCACUGUTT against Olfr1145 | -2.51 (active)
93 | GGUCAAGUCAGCAUUCCUGTT against Hspbp1 | -1.78 (inactive)
94 | GCCAUAUGGGCAGAUGUUUTT against Sec24b | -0.682 (inactive)
95 | CGAUCGUAUUCAAUGGAAATT against Rims2 | -0.998 (inactive)
96 | GGACACAAUCCAGAACCAGTT against Angpt4 | -0.189 (inactive)
97 | CCUCAUUGUUUUAUACCCUTT against Olfr1140 | 0.309 (inactive)
98 | GGCAUCUUCGAAAAAUGAUTT against Reck | -0.552 (inactive)
99 | CCUAGAUUCUGAAUUCGAATT against Pdzd8 | -1.09 (inactive)
100 | GCUAUGUGGGAAGUUUCAUTT against Tmem263 | 0.924 (inactive)
101 | GGCAGAAAGACAUUUUCUUTT against Ift80 | -2.53 (active)
102 | CCGCCAUAGGCUCCUUCAATT against Acat3 | 0.915 (inactive)
103 | GCAACGAGUGUGUUUUCUGTT against Spink10 | 2.25 (active)
104 | GGGAGAGUUCCAUAAAUUGTT against Narf | -0.728 (inactive)
105 | GCAUCAUGGUCACAAAUGGTT against Ncr1 | -0.613 (inactive)
106 | GGAUCAACGGAUUUUAGAATT against Gcfc2 | 1.21 (inactive)
107 | CCAGUCAACAAGAAUCAGATT against Rptn | -0.105 (inactive)
108 | GCCUUAUCCUGAGAAUGGCTT against Lrrc47 | -0.61 (inactive)
